From PubChem BioAssay
Values without a mark were called inactive. The rule behind the calls is not given here. Residues, ends and D or L forms follow the SMILES beside them.

Test system: Aerobactin synthetase IucA (Klebsiella pneumoniae hvKP1)
Assay: IucA enzyme inhibition, primary screen, biochemical, Spectrum library (AID 1346200);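 note: 100% = wells without compound and 0% = wells lacking enzyme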
Conditions: malachite green pyrophosphate, A620, at 8 µM, active compounds read low

Structure (SMILES)	activity remaining
O=C(Oc1cc(OC(=O)c2ccccc2)c2c(c1)O[C@H](c1ccc(OC(=O)c3ccccc3)c(OC(=O)c3ccccc3)c1)[C@@H](OC(=O)c1ccccc1)C2)c1ccccc1	106%
CCn1cc(C(=O)O)c(=O)c2cc(F)c(N3CCNCC3)nc21	91.3%
COC(=O)[C@@H]1OC(=O)[C@H]2O[C@@]23[C@@]1(C)CCC1[C@@]2(C)CCC(=O)C(C)(C)C2C[C@@H](OC(C)=O)[C@]13C (stereo not given in full)	109%
CN1CCC[C@H]1c1cccnc1	117%
CC(=O)OC/C=C(\C)CC/C=C(\C)CC/C=C(\C)CC/C=C(\C)CC/C=C(\C)CC/C=C(\C)CC/C=C(\C)CC/C=C(\C)CCC=C(C)C	120%
C=C(C)C1Cc2c(ccc(C(=O)O)c2O)O1 (stereo not given)	120%
COc1cc(OC)c(C(C)=O)c(O)c1C	101%
CCCCCCCCCCC[C@@H](C[C@H]1OC(=O)[C@H]1CCCCCC)OC(=O)[C@@H](CC(C)C)NC=O	112%
CC(=O)OCC[C@H](C)CCC=C(C)C	104%
CCOC(=O)n1ccn(C)c1=S	127%
Oc1ccc(Cl)cc1Cc1cc(Cl)ccc1O	108%
C[C@H](CCC(=O)O)[C@H]1CCC2C3C(=O)CC4CC(=O)CC[C@]4(C)C3CC(=O)[C@@]21C (stereo not given in full)	122%
COc1cc(C)c2c(c1C=O)Oc1c(c(C)c(O)c3c1C(O)OC3=O)OC2=O (stereo not given)	114%
CC12CCC3C(CC3(C)C)C(C)(CCC1=O)O2 (stereo not given)	119%
COC1CC(O[C@H]2CC[C@]3(C=O)C4CC[C@]5(C)C(C6=CC(=O)OC6)CC[C@]5(O)C4CC[C@]3(O)C2)OC(C)C1O (stereo not given in full)	117%
COc1ccc(C(=O)O)c(O)c1OC	93.8%
COc1ccc2ccc(=O)oc2c1CC=C(C)C	106%
CC(=O)C1CCC2C3CC(=O)C4=CC(=O)CCC4(C)C3CCC12C (stereo not given)	98.9%
CCCCC(=O)O[C@]1(C(=O)CO)CCC2C3CCC4=CC(=O)CC[C@]4(C)C3[C@@H](O)C[C@@]21C (stereo not given in full)	111%
CC1=C2C(O)C(=O)OC3CC4C(C)(C)C(=O)C=C[C@]4(C)C(CC1)[C@]23C (stereo not given in full)	109%

Structure (SMILES)	activity remaining
COc1ccc2c(C)cc(=O)oc2c1	92.2%
COc1cc(OC)c2c(=O)c(-c3ccc4c(c3)OCO4)coc2c1	98%
O=C(O)c1cc(O)c2c(c1)C(=O)c1cc(O)cc(O)c1C2=O	99.8%
Nc1ccn(C2O[C@H](CO)[C@@H](O)[C@@H]2O)c(=O)n1 (stereo not given in full)	93.2%
Cn1nnnc1SCC1=C(C(=O)O)N2C(=O)C(NC(=O)C(OC=O)c3ccccc3)C2SC1 (stereo not given)	118%
CC(C(=O)O)c1ccc(N2Cc3ccccc3C2=O)cc1 (stereo not given)	103%
COc1cc(NC(C)CCCN)c2ncccc2c1 (stereo not given)	123%
Nc1ccc(C(=O)NCC(=O)O)cc1	111%
CC1CCC2(OC1)OC1CC3C4CCC5C[C@@H](O)CCC5(C)C4=CCC3(C)C1[C@@H]2C (stereo not given in full)	95.7%
NC(=O)c1ccc([N+](=O)[O-])cc1Cl	107%
COC(=O)C[C@H]1C(C)(C)C(=O)[C@@H]2CC3C4=CC(=O)O[C@@H](c5ccoc5)[C@]4(C)CCC3C1(C)C2=O (stereo not given in full)	120%
COc1ccc2ccc(=O)oc2c1	114%
CN[C@@H]1C(O)[C@@H](O[C@@H]2[C@@H](O)[C@H](O[C@H]3OC(CN)=CC[C@H]3N)[C@@H](N)C[C@H]2N)OC[C@]1(C)O (stereo not given in full)	96.1%
COC(=O)[C@H](Cc1ccccc1)NC(=O)[C@@H](N)CC(=O)O (H-Asp-Phe-OMe)	104%
Cc1onc(-c2c(Cl)cccc2Cl)c1C(=O)N[C@@H]1C(=O)N2[C@@H]1SC(C)(C)[C@@H]2C(=O)O	121%
Nc1nc(=S)c2[nH]cnc2[nH]1	121%
Cn1c(=O)[nH]c2nc[nH]c2c1=O	79.5%
CC(=O)N[C@@H](CC(=O)O)C(=O)O	110%
CC(=O)Oc1ccc(-c2cc(=O)c3c(OC(C)=O)cc(OC(C)=O)cc3o2)cc1	122%
CC1CCc2cc(F)cc3c(=O)c(C(=O)O)cn1c23 (stereo not given)	119%
